Compounds with a hit are over-represented: about 2.2% of the library has one in this group of screens.
Shn3 3UTR inh = reduction of Shn3 3'UTR firefly luciferase signal, primary screen, Schnurri-3 inhibitor project, cell-based, Clone20 osteoblasts, set 2; Clone20 osteoblast Shn3 3'UTR firefly luciferase, 24 h; inhibition, % at 12.5 µM; 0.52% of 360,000 active; AID 588674, 2011;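 active means mean inhibition of at least 75% with every replicate also reaching 75%; inconclusive means mean inhibition at least 75% but some replicate below; inactive means mean inhibition below 75%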;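 further: 0% = median of neutral control wells and 100% = pilot-screen positive control compound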
EWS-Fli inh = EWS/Fli-driven NR0B1 reporter inhibitors, primary screen, A673 cells, NR0B1 luciferase, luminescence, MLPCN library; viability-normalised; inhibition, % at 12.6 µM; 0.67% of 350,000 active; AID 651661, 2012;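 active means mean inhibition of at least 50% after viability correction, with every replicate also passing that limit; inconclusive means mean reaches 50% but only one of two replicates passes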;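 further: firefly luciferase signal divided by Alamar Blue viability fluorescence both relative to DMSO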
LGR2 inh = inhibitors of bursicon-induced LGR2 CRE-luciferase signal, primary screen, cell-based, HEK293, CRE-luciferase reporter, bursicon stimulation; 0.35% of 380,000 active; Drosophila bursicon receptor LGR2 (rickets); AID 720647, 2013; inhibition, % at 9.99 µM; bursicon-stimulated, 4 h;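 active means drop in luminescence signal, shown as inhibition above about 50% in the replicate tests, limit read from the data, passing the limit was not always enough; inconclusive means probably only some replicates passing the limit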;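 further: agonist challenge used bursicon conditioned medium at about half maximal strength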
PAX8 reporter = inhibitors of PAX8-driven TPO luciferase reporter, primary screen, RMG-I cells, single concentration; SteadyGlo, 24 h; inhibition, % at 12.6 µM; 1.2% of 360,000 active; AID 652154, 2013;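 active means mean replicate inhibition at least 60% with every replicate also reaching 60%; inconclusive means only one of the two criteria is met; inactive means mean below 60% and not all replicates reaching 60%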;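 further: luciferase light reporting Pax8 driven TPO promoter activity; plate controls were median of neutral control wells for no effect and mitoxantrone controls for full effect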
TRPM1 prom inh = inhibitors of MITF-dependent TRPM1 promoter reporter, primary screen, cell-based, SK-MEL-5, single point, luciferase. SK-MEL-5 TRPM1 promoter luciferase, 24 h. inhibition, % at 12.5 µM. 0.83% of 330,000 active. AID 488899, 2010;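 active means mean inhibition across replicates of 60% or more, whatever share of single replicates reaches that level; inconclusive means some that reach 60%, reason not given; inactive means mean inhibition across replicates below 60%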
LMP1 NFkB inh = EBV LMP1-driven NF-kappaB luciferase reporter inhibitors, primary screen, cell-based, luminescence, single point; LMP1-induced NF-kappaB luciferase reporter cells; inhibition, % at 12.5 µM; 0.69% of 350,000 active; in the data active means inhibition above about 41%; inconclusive means no clear call, values can overlap the other calls;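 further: 0% = neutral control wells and 100% = reference inhibitor control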
Active calls of the source: *; ? = inconclusive; . = no result shown; ! = not active in a repeat.

SMILES	Shn3 3UTR inh	EWS-Fli inh	LGR2 inh	PAX8 reporter	TRPM1 prom inh	LMP1 NFkB inh
O=C(c1cn(Cc2ccccc2)nc1-c1ccccc1)N1CCN(c2ccccn2)CC1	6.7	53.9*	-2.3	13.7	24.4	23.7
COc1ccc(/C=C2/CCC(CN3CCOCC3)C2=O)cc1 (stereo unspecified)	?	56.7*	-8.9	5.0	99.1*	86.4*
Cc1cc(C(=O)CN2C(=O)c3ccccc3S2(=O)=O)c(C)n1CC1CCCO1 (stereo unspecified)	67.9	.	.	.	82.8*	80.0*
COc1ccc2c3c([nH]c2c1)[C@H](CO)N(C(C)=O)CC31CN(C(C)=O)C1	.	9.5	-8.5	.	.	.
Nc1ccc2ccc(O)cc2c1	-18.4	-10.7	-35.3	-8.2	17.4	-1.0
CCOC(=O)/C(=C/C=C1\Sc2cc(C)c(C)cc2N1CC)C(C)=O	50.6	3.3	21.2	17.3	11.0	2.3
CN(C)S(=O)(=O)c1ccc(C(=O)NCC2CC2(Cl)Cl)cc1 (stereo unspecified)	-16.1	0.3	-6.1	-15.7	-2.4	43.3*
CC(=O)N[C@@H]1CC[C@@H](CCNC(=O)C2CCCCC2)O[C@@H]1CO	.	4.2	6.6	.	.	.
Cc1cccc(S(=O)(=O)N2C[C@@H]3N[C@H](C2)C3c2ccc(-c3ccncc3)cc2)c1 (stereo partly specified)	.	56.9*!	-1.0	-7.8	.	.
COc1ccc(-c2cn(CC[C@@H]3CC[C@H](NC(=O)Cc4ccccn4)[C@H](CO)O3)nn2)cc1	.	3.3	-5.2	90.4*	.	.
CN1C(=O)c2cc(NC(=O)c3cccc(Cl)c3)ccc2OC[C@H]2O[C@H](CC(=O)NC3CCCCC3)CC[C@H]21	.	9.8	-1.8	20.2	.	.
CN(Cc1ccco1)c1ncnc2ccc(-c3ccc4c(c3)OCO4)cc12	28.8	3.4	.	5.6	23.9	3.7
C[C@@H]1CCCCO[C@@H](CN(C)Cc2ccc(Cl)c(Cl)c2)[C@@H](C)CN([C@@H](C)CO)C(=O)c2cc(NC(=O)Nc3ccc(C(F)(F)F)cc3)ccc2O1	.	-9.7	-26.4	73.5*	.	.
Cc1ccc(Cl)cc1N1CCN(C(=O)c2noc(C(C)C)c2[N+](=O)[O-])CC1	1.2	56.2*	9.1	118.9*	8.1	-7.6
COc1ccc(CN(C)C[C@H]2OCCCC[C@@H](C)Oc3ccc(NC(=O)Nc4ccc(C(F)(F)F)cc4)cc3C(=O)N([C@@H](C)CO)C[C@@H]2C)cc1	.	65.9*	.	30.0	.	.
COc1ccc(S(=O)(=O)/N=C2/NC(=O)/C(=C/c3ccco3)S2)cc1	25.9	-7.8	11.2	70.0*	11.4	0.0
Cc1ccc2c(c1)[C@H]1[C@H](CO2)[C@H](c2ccccc2)[C@]2(C)C(=O)Nc3ccccc3C(=O)N12	0.8	56.6*	37.2	45.0	20.2	19.7
Cc1cccc(S(=O)(=O)N2[C@@H]3Cn4c(cccc4=O)[C@H]2[C@@H](C(=O)NC2CCC2)[C@@H]3CO)c1	.	4.4	2.1	-2.7	.	.
O=C(NCC(=O)N(c1ccc(F)cc1)C(C(=O)NC1CCCCC1)c1cccnc1)c1ccco1 (stereo unspecified)	3.8	5.4	45.8	8.0	-5.5	1.0
COc1ccc(OC)c2[nH]c(C(=O)N/N=C/c3ccccc3O)cc12	92.6*	7.7	3.0	41.6	59.7	23.4
CC(C)Nc1nnc(SCC(=O)c2c(N)n(Cc3ccccc3)c(=O)n(C)c2=O)s1	-8.3	.	.	.	-3.5	64.2*
COc1ccc(-n2c(O)c(/C=N/Nc3nc(C)cc(C)n3)c3ccccc3c2=O)cc1OC	90.9*	19.5	5.9	54.4	39.8	25.1
CC(=O)N1N=C(c2ccc3ccccc3c2)OC1(C)C	-2.1	.	-17.0	-18.6	-6.5	3.2
COc1cccc(N2CCN(c3ncnc4c3[nH]c3ccc(F)cc34)CC2C)c1 (stereo unspecified)	96.5*	.	.	.	80.4*	69.9*
Cc1ccccc1S(=O)(=O)NCC[C@H]1CC[C@H](NC(=O)Nc2cccc(Cl)c2)[C@H](CO)O1	.	10.8	.	5.4	.	.
SMILES	Shn3 3UTR inh	EWS-Fli inh	LGR2 inh	PAX8 reporter	TRPM1 prom inh	LMP1 NFkB inh
Cc1cc2[nH]c3c(c[n+](C)c4ccccc34)c2cc1C	-53.3	82.5*	100.3*	111.0*	100.8*	-18.1
CCC(O)(CCN1CCCCC1)c1ccccc1 (stereo unspecified)	-3.3	.	.	.	4.1	-1.4
COc1ccc(NC(=O)Nc2ccc3c(c2)C(=O)N([C@@H](C)CO)C[C@@H](C)[C@H](CN(C)Cc2ccc(C(F)(F)F)cc2)OCCCC[C@H](C)O3)cc1	.	8.4	.	48.8	.	.
Cn1c2c(c(=O)n(C)c1=O)C(C(F)(F)F)(C(F)(F)F)N=C(CCC1CCCCC1)N2	47.3	5.3	74.5*	31.1	5.3	19.4
Cc1ccc(C)c2c1c1ccccc1n2C	1.1	8.9	1.9	-12.5	13.1	-4.2
Cc1ccc(S(=O)(=O)/C(=C/Cl)NC(=O)c2ccccc2)cc1	61.2	.	40.4	93.9*	32.9	-7.8
CC(=O)Nc1cccc(-c2ccnc3c2CC(C)(C(=O)Nc2cccc(OC(F)(F)F)c2)O3)c1 (stereo unspecified)	19.1	52.1*	15.9	.	.	.
C[C@@H]1CCCCO[C@@H](CN(C)Cc2ccc(C(F)(F)F)cc2)[C@H](C)CN([C@H](C)CO)C(=O)c2cc(NC(=O)CCCN(C)C)ccc2O1	.	11.8	5.0	.	.	.
C[C@@H]1CN([C@@H](C)CO)C(=O)Cc2cc(NS(=O)(=O)c3ccccc3)ccc2O[C@@H]1CN(C)Cc1ccc2c(c1)OCO2	.	12.8	31.7	5.6	.	.
O=C(Nc1ccc(OC(F)F)cc1)c1ccccn1	-21.9	-10.4	-7.4	-20.0	-12.1	-0.6
Cc1ccc(-c2ccc([C@@H]3[C@H](CO)N4CCCCN(C(=O)c5ccc(F)cc5)C[C@@H]34)cc2)cc1	.	3.0	7.7	72.0*	.	.
O=[N+]([O-])c1ccc(O)c(/C=N/NC(=S)Nc2ccc(Cl)cc2Cl)c1	15.1	10.7	-2.5	19.5	43.4	24.2
O=C1CCC(C(=O)OCC(=O)c2ccccc2)N1 (stereo unspecified)	23.1	-3.5	23.2	-11.3	0.3	6.6
C[C@H](CO)N1C[C@H](C)[C@@H](CN(C)S(=O)(=O)c2cn(C)cn2)Oc2ccc(NC(=O)Nc3cccc4ccccc34)cc2CC1=O	.	11.8	-3.5	11.4	.	.
